This passage reports growth results from PubChem BioAssay (NCI).

Several values for one entry are separate records, joined by “and”; a condition that tells them apart may be missing. Identical values can stand only once. About 83,000 compounds went through this panel and 20% of them were active in at least one assay; those are over-represented in the sample as a whole.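 Activity criterion: percent growth below 10, measured after cells in 96-well plates were exposed to a single compound concentration for 48 hours.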 Activity calls are given as the source filed them.

Test in all cases: NCI-60 one-dose screen, 48 h (100 = growth as untreated, 0 = no growth, -100 = all killed)
The subject of test [1] is HCT-15 colon.
Test [2] deals with HT29 colon.
The test system of test [3] is SNB-75 CNS.
Test [4] has as its system SNB-19 CNS.
Test [5] concerns U251 CNS.
Test [6] relates to PC-3 prostate. As for the experimental part:
Growth inhibition of the PC-3 human tumor cell line is measured as a screen for anti-cancer activity. Cells are grown in 96 well plates and exposed to the test compound for 48 hours. Compounds are tested at a single concentration, which is 10^-5 M for most compounds. The reported endpoint is percent growth (GI% or GIPRCNT), where numbers from 0 - 100% represent growth inhibition, and numbers from -100% - 0 represent cell death. For example, a value of 40 represents 60% growth inhibition. A value of 0 means no net growth occurred over the course of the experiment. A value of -40 indicates 40% of cells at the beginning of the experiment died by the end of the experiment. A value of -100 means all cells are dead at the end of the experiment.
NCI-60 Human Tumor Cell Lines Screen was performed using the standard one-dose NCI protocol, which is described in more detail at https://dtp.cancer.gov/discovery_development/nci-60/default.htm.
Compounds with GIPRCNT values below 10 were considered active. Activity score was based on GIPRCNT using the following formula: […]
Score is 0 for GIPRCNT values of 100 or above, 50 for GIPRCNT values of 0, and 100 for GIPRCNT values of -100.

The subject of test [7] is SK-MEL-5 melanoma.
The test system of test [8] is UACC-62 melanoma.
Test [9] has as its system LOX IMVI melanoma.
Test [10] concerns SK-MEL-28 melanoma. The note with it: 10 µM.

Consider `CC[C@@]1(O)C(=O)OCc2c1cc1n(c2=O)Cc2cc3c(CN(C)C)c(O)ccc3nc2-1`, for which the growth in test [1] (10 µM) was 21.2% (inactive) and -10.4% (active); in test [2] (10 µM), -15.4% (active) and -22.9% (active); in [3] (10 µM) it was 2.72% (active) and -62.8% (active); in test [4] (10 µM), 16% (inactive) and 10.7% (inactive); in [5] (10 µM), -23% (active) and 2.06% (active); in [6] (10 µM) it was -1.74% (active). For the same molecule, the growth in test [7] (10 µM) is -85.8% (active) and -77.4% (active); in test [8] (10 µM), -73.1% (active) and -71.5% (active); in test [9] (10 µM), -14.1% (active) and -34.9% (active); in [10] it was 19.5% (inactive).
With `CC/C(=C(\c1ccccc1)c1ccc(OCCN(C)C)cc1)c1ccccc1`, the growth in test [1] (10 µM) is 7.63% (active); in test [1] (12.5 µM), -65% (active); in test [2] (10 µM) it was -11.2% (active); in test [2] (12.5 µM), -66.6% (active); in [3] (10 µM) it was 39.9% (inactive); in test [3] (12.5 µM) it was -4.48% (active). Further, the growth in test [4] (10 µM) is 52.6% (inactive); in test [4] (12.5 µM) it was 1.19% (active); in test [5] (10 µM), 4.8% (active); in [5] (12.5 µM), -84.3% (active); in test [6] (10 µM) it was 34.4% (inactive); in test [6] (12.5 µM), -30.7% (active). Besides, the growth is -95.2% (active) in [7] (10 µM); -94.3% (active) in test [7] (12.5 µM); -90.5% (active) in [8] (12.5 µM); -43.9% (active) in [9] (10 µM); -99% (active) in test [9] (12.5 µM); 11.3% (inactive) in test [10].
For the molecule `CN(Cc1cnc2nc(N)nc(N)c2n1)c1ccc(C(=O)N[C@@H](CCC(=O)O)C(=O)O)cc1`, the growth in test [1] (2.5 µM) is 28.5% (inactive); in [1] (10 µM), 36% (inactive); in test [2] (2.5 µM), 29% (inactive); in [2] (10 µM), 25.9% (inactive); in [3] (2.5 µM), 73.8% (inactive); in test [3] (10 µM), 66% (inactive). In addition, the growth is 33.9% (inactive) in test [4] (2.5 µM); 29.5% (inactive) in [4] (10 µM); 34.1% (inactive) in [5] (2.5 µM); 38.3% (inactive) in test [5] (10 µM); 33.8% (inactive) in [6] (2.5 µM); 37% (inactive) in test [6] (10 µM). Also, the growth is 20% (inactive) in [7] (2.5 µM); 3.31% (active) in [7] (10 µM); 24.5% (inactive) in [8] (2.5 µM); 16.8% (inactive) in test [8] (10 µM); 14.3% (inactive) in [9] (2.5 µM); 16.3% (inactive) in test [9] (10 µM).
In the case of `COc1ccc2sc3cccc(NCCN(C)C)c3c(=O)c2c1`, the growth is 32.2% (inactive) and -29.5% (active) in test [1] (10 µM); 5.38% (active) and -36.9% (active) in [2] (10 µM); 51.8% (inactive) and -6.29% (active) in test [3] (10 µM); 63.9% (inactive) and 13.6% (inactive) in test [4] (10 µM); -18.1% (active) in test [5] (10 µM); 34.2% (inactive) and 21.1% (inactive) in test [6] (10 µM). Besides, the growth in [7] (10 µM) was 65.1% (inactive) and -98.2% (active); in test [8] (10 µM), 64.4% (inactive) and -96.3% (active); in test [9] (10 µM), 17.1% (inactive) and -91% (active); in test [10], 85.8% (inactive) and -80.8% (active).
